Records with an inconclusive call do not appear. Activity calls are given as the source filed them. Calls come from the whole dose curve; as a rule, active = well fitted inhibition curve with a large enough effect; inconclusive = small, poorly fitted or top-dose-only effect; inactive = flat fitted curve, though single readings scatter.

What all share (assay): qHTS profiling for inhibitors of Plasmodium falciparum proliferation (AID 504749); note: nearly all actives have a fitted effect of over 60% in size
Conditions in all cases: P. falciparum in erythrocytes, SYBR Green DNA, 72 h; series mostly up to 28.7 µM

Assay [1] relates to DIV14. In short, it runs like this: (§1)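 P. falciparum-infected erythrocytes (0.3% parasitemia, 2.5% hematocrit) incubated with compound 72 h at 37 C, 5% CO2. Parasite DNA detected by SYBR Green after lysis, overnight at room temperature; normalised to 0.29 uM artemisinin and DMSO.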
For assay [2], the system named is DIV17. A digest of the protocol: as §1
Assay [3] deals with DIV30. In short, it runs like this: as §1
The test system of assay [4] is HB3. A digest of the protocol: as §1
The subject of assay [5] is ICS. A digest of the protocol: as §1
Assay [6] relates to Dd2. In short, it runs like this: as §1
Assay [7] relates to ECU. In short, it runs like this:
as §1

Assay [8] has as its system FAB9. A digest of the protocol:
as §1

The subject of assay [9] is GB4. A digest of the protocol: as §1
The test system of assay [10] is JCK. A digest of the protocol: as §1
Potency is the fitted concentration of half-maximal effect.

On to `NC(CS)C(=O)O` (configuration not stated), for which the Potency in [1] is 6.75 µM (active); in assay [2] it was 9.53 µM (active); in assay [3], 16.9 µM (active); in assay [4], 8.91 µM (active); in assay [5], 2 µM (active).
Regarding `CN(C)/N=N/c1nc[nH]c1C(N)=O`, the Potency result in assay [1], in assay [2], in assay [3], in [6], in [7] and in [8] was “inactive” throughout. The Potency entry in [9], in assay [4], in [5] and in [10] was “inactive” throughout.
Turning to `COc1cccc(CCc2ccccc2OCC(CN(C)C)OC(=O)CCC(=O)O)c1` (configuration not stated), the Potency in assay [1] was 2.13 µM (active); in [2] it was 2.39 µM (active); in assay [3] it was 6.75 µM (active); in assay [6], 1.41 µM (active); in assay [7] it was 4.47 µM (active); in assay [9], 2.13 µM (active). In addition, the Potency was 12.6 µM (active) in [4], 1.12 µM (active) in [5] and 10 µM (active) in assay [10].
Take `O=C(Nc1ccc(Oc2ccc(Cl)cc2)c(Cl)c1)c1cc(I)cc(I)c1O`: the Potency entry in assay [1], in assay [2], in assay [3], in assay [6], in [8] and in assay [9] was “inactive” in each case. Also, the Potency entry in [4] and in assay [10] was “inactive” in each case.
For the compound `COc1ccc(CN2CCN(C(c3ccc(F)cc3)c3ccc(F)cc3)CC2)c(OC)c1OC`, the Potency in [1] is 12 µM (active); in assay [2] it was 12 µM (active); in [3], 16.9 µM (active); in assay [6], 7.94 µM (active); in [7] it was 12.6 µM (active); in [9], 9.53 µM (active). Also, the values for the Potency in [4] and in assay [5] were 11.2 µM (active) and 2.24 µM (active), respectively.
With `N[C@H](Cc1c[nH]c2ccccc12)C(=O)O`, the Potency result in assay [1], in [2], in [3], in [7], in assay [8] and in [9] was “inactive” in each case. Moreover, the Potency entry in assay [4], in assay [5] and in [10] was “inactive” in each case.
For `CC(C)(C)CC(C)(C)c1ccc(O)c(Cc2ccc(Cl)cc2Cl)c1`, the Potency in assay [1] is 0.601 µM (active); in [2] it was 1.07 µM (active); in [3], 1.51 µM (active); in [6], 1.58 µM (active); in assay [7], 2 µM (active); in assay [8], 5.62 µM (active). Further, the Potency in assay [9] was 0.849 µM (active); in [4] it was 2 µM (active); in assay [5] it was 0.316 µM (active); in assay [10], 3.16 µM (active).
As for `Cc1c(C)n(Cc2ccccc2)c2ccc(C(=O)OCCN(C)C)cc12`, the Potency entry in assay [1], in [2], in assay [3], in [6], in assay [7] and in assay [8] was “inactive” in each case. Besides, the Potency entry in assay [4] and in [10] was “inactive” throughout.
For the compound `CN=C(NC#N)Nc1ccc(C2=NNC(=O)CC2C)cc1` (configuration not stated), the Potency entry in assay [1], in assay [2], in assay [3] and in assay [9] was “inactive” in each case.
In the case of `O=C1c2ccccc2C(=O)C1c1ccccc1`, the Potency result in assay [1], in assay [2], in assay [3], in assay [6], in assay [7] and in assay [8] was “inactive” throughout. The Potency entry in assay [9], in assay [4], in [5] and in assay [10] was “inactive” in each case.
With `COC(=O)[C@H]1[C@H]2C[C@H]3c4[nH]c5ccccc5c4CCN3C[C@H]2CC[C@@H]1O`, the Potency entry in assay [1], in assay [2], in [3] and in assay [9] was “inactive” each time.
For `C=CCc1ccc(O)c(OC)c1`, the Potency result in assay [1], in [2], in assay [3], in [6], in assay [7] and in [8] was “inactive” throughout. The Potency result in assay [9], in assay [4], in assay [5] and in [10] was “inactive” each time.
As for `CN(C)CCOc1ccccc1Cc1ccccc1`, the Potency was 8.49 µM (active) in assay [1], 10.7 µM (active) in assay [2] and 5.01 µM (active) in assay [6]. The Potency entry in [3], in assay [8] and in [4] was “inactive” throughout.
For the compound `CCC(C(=O)OCCN(CC)CC)c1ccccc1` (configuration not stated), the Potency result in assay [1], in assay [2], in [3], in assay [7], in [8] and in [4] was “inactive” each time. Moreover, the Potency result in assay [5] and in assay [10] was “inactive” throughout.
`CCCCCCCCCCCCCCCCOP(=O)([O-])OCC[N+](C)(C)C`: the Potency result in assay [1], in assay [2], in assay [3], in assay [6], in assay [7] and in assay [8] was “inactive” each time. For the same compound, the Potency entry in assay [5] and in assay [10] was “inactive” throughout.
In the case of `CCCCN1CCCC1C(=O)Nc1c(C)cc(C)cc1C` (configuration not stated), the Potency entry in [1], in [2], in [3], in assay [7], in [8] and in assay [9] was “inactive” throughout. The Potency result in [4] and in assay [10] was “inactive” throughout.
With `Oc1ccc(Cl)c2cccnc12`, the Potency result in assay [1], in [2], in [3], in [7], in assay [8] and in [10] was “inactive” each time. For the same compound, the Potency in [5] was 11.2 µM (active).

These data come from PubChem BioAssay (NCATS).
